The campaign covered roughly 52,000 compounds. About 4,300 (8.3%) were called active. The sample holds actives, similar compounds and a random draw of the others, so the mix is not that of the screen. Values without a mark were called inactive. Cut-off read from the data, not from the text of the source: active = survival mostly below about 52% (no sharp cut-off); inactive = mostly above about 56%.
These compounds were tested on DeltatarO mutant (assay: S. aureus survival, RN4220 and DeltatarO strains – OD600, teichoic acid synthesis inhibitors, primary screen (AID 463173)). Details: S. aureus RN4220 wild type/DeltatarO growth, OD600, 18 h, stronger effect = lower value, screened at 18.75 µg/mL (by protocol).

| Compound | survival |
| --- | --- |
| Cc1ccc(OCC(=O)NCC(=O)OCc2cc(=O)n3nc(C(C)C)sc3n2)cc1 | 97% |
| O=C(c1ccc(Cl)cc1)C1CCN(C(=O)N2CCOCC2)CC1 | 66% |
| Cc1ccccc1NC(=O)C(C)Sc1nnc(-c2ccccc2O)o1 (stereo not given) | 69% |
| O=C(Nc1ccccc1)NC1(C(=O)NCc2ccc3c(c2)OCO3)CCCCC1 | 6% (active) |
| Cc1cc(C)n(-c2nc3ccccc3nc2Nc2ccc(Cl)c(Cl)c2)n1 | 0% (active) |
| CC(C)c1ccc(OC(=O)c2cc(-c3ccccc3)on2)cc1 | 109% |
| CN1C(C(=O)Nc2ccc(F)cc2F)=CC(c2cccs2)=NS1(=O)=O | 99% |
| CCc1cccc(OCC(=O)Nc2ccc(S(=O)(=O)Nc3cc(C)nc(C)n3)cc2)c1 | 58% |
| CCOC(=O)c1ccc(NC(=O)c2noc3c2CCCC3)cc1 | 0% (active) |
| CC(CNC(=O)Cn1ccc2cc(S(=O)(=O)N3CCCCCC3)ccc21)c1ccccc1 (stereo not given) | 109% |
| CCOc1ccc(Nc2nc(C)c(NC(=O)c3cccc(OC)c3)c(Nc3ccc(OCC)cc3)n2)cc1 | 112% |
| COC(=O)c1ccc(Cn2nnc3c(=O)[nH]c(C4CCCN(S(=O)(=O)c5ccccc5)C4)nc32)cc1 (stereo not given) | 99% |
| O=C(Nc1ccccc1)c1ccc(S(=O)(=O)N2CCCC2)cc1 | 94% |
| COC(=O)c1cc(NC(=O)c2nn(C)c3c2CSc2ccccc2-3)cc(C(=O)OC)c1 | 88% |
| CCc1cccc(NC(=O)Cn2nc(-c3cc(C)ccc3C)ccc2=O)c1 | 34% (active) |
| CCOc1ccc(C(=O)Nc2nnc(S(=O)(=O)N(CC)c3ccccc3C)s2)cc1 | 44% (active) |
| COc1cccc(CNC(=O)CSc2nc(=O)[nH]c3c2CCCC3)c1 | 85% |
| COc1ccc(NC(=O)CSc2ccc3nc(-c4ccccc4)cn3n2)cc1OC | 113% |
| Cc1ccc(-n2ncc3c(N(C)Cc4ccccc4)ncnc32)cc1 | 89% |
| CCc1nn(Cc2cc(C)ccc2C)c(=O)c2cc3cc(C)ccc3n12 | 95% |
| Cc1cc(C)c(NC(=O)CN2C(=O)CCSc3ccc(S(=O)(=O)N4CCCC4)cc32)c(C)c1 | 84% |
| COC(=O)c1c(-c2cccs2)csc1NC(=O)COc1ccccc1 | 78% |
| CCOc1ccc(-n2nc3ccc(NC(=O)c4ccc(-c5cccc(Cl)c5)o4)cc3n2)cc1 | 45% (active) |

| Compound | survival |
| --- | --- |
| O=C(NCCSc1c(-c2ccc(Cl)cc2)[nH]c2ccccc12)c1ccc(S(=O)(=O)N2CCOCC2)cc1 | 68% |
| Cn1c(=O)c2cc(C(=O)N3CCN(c4cccc(C(F)(F)F)c4)CC3)sc2c2ccccc21 | 92% |
| COc1ccc(S(=O)(=O)N(CCc2ccccc2)CC(=O)NCc2ccccc2)cc1OC | 62% |
| Cc1ccc(Cn2c(CO)cnc2SCC(=O)NCc2ccccc2Cl)cc1 | 73% |
| CCOC(=O)c1cccc(NC(=O)c2ccc3c(Cl)c4c(nc3c2)CCC4)c1 | 41% (active) |
| COC(=O)C(Cc1c[nH]c2ccccc12)NC(=O)COc1cccc(C)c1 (stereo not given) | 65% |
| O=C(c1cc2ccc3cccnc3c2[nH]1)N1CCN(c2cccc(C(F)(F)F)c2)CC1 | 0% (active) |
| CCOc1ccc(NC(=O)CC2C(=O)OCCN2CC)cc1 (stereo not given) | 56% |
| COc1ccc(CNC(=O)Cc2c(C(=O)O)c(C)cn2C)cc1 | 94% |
| CCN(C(=O)Cn1nnc2sc(-c3ccccc3)cc2c1=O)c1cccc(C)c1 | 50% (active) |
| CC(C)NC(=O)c1ccc2c(c1)nc1n2CCCCC1 | 91% |
| O=C(NC1CCCCC1)c1ccc(Cn2c(SCc3ccccc3F)nc3cccnc32)cc1 | 80% |
| COc1ccc(OC)c(NC(=O)CN2CCCN(Cc3ccccc3Cl)S2(=O)=O)c1 | 128% |
| Clc1ccc(-c2csc(=Nc3ccccc3)n2Cc2ccc3c(c2)OCO3)cc1 | 95% |
| COC(=O)c1cc2sc(C)cc2n1Cc1ccc(Br)cc1F | 89% |
| Cc1ccc(-c2cc3ncc(C(=O)c4cc(Cl)c(C)cc4O)cn3n2)cc1 | 84% |
| CCS(=O)(=O)c1oc(-c2ccc(F)cc2)nc1S(=O)(=O)c1ccc(Br)cc1 | -5% (active) |
| COc1ccc(Br)c2c1-c1nc(NC(=O)c3cccc(C)c3)sc1C2 | 44% |
| COc1ccc(CNC(=O)CCc2c(C)c3cc4c(C)coc4cc3oc2=O)cc1 | 75% |
| Cc1ccc(C)c(-n2cc(-c3ccccc3)nc2SCC(=O)Nc2ccccc2)c1 | 96% |
| Cc1ccc(-n2c(=O)c3c(c4cc(C)ccc4n3C)n(CC(=O)Nc3c(C)cccc3C)c2=O)cc1 | 123% |
| O=C(O)c1c(-c2ccccc2)oc2ccc(OCc3c(F)cccc3Cl)cc12 | 29% (active) |
| Cc1cn2c(=O)c(S(=O)(=O)NCc3ccccc3Cl)c(C)nc2s1 | 66% |

| Compound | survival |
| --- | --- |
| CCCN(C(=O)c1cc2c(s1)-c1ccccc1SC2)c1ccccc1F | 1% (active) |
| O=C(NCc1ccc(Cl)cc1)c1cc2c(s1)-c1ccccc1SC2 | 58% |
| COC(=O)c1cc2oc3ccccc3c2n1CC(=O)Nc1ccc(OC)c(OC)c1 | 79% |
| CCOc1ccc(-n2c(C)nc3c(cnn3-c3ccc(C)cc3)c2=O)cc1 | 76% |
| NC(=O)c1ccccc1NC(=O)Cn1nc(Cc2cccnc2)c2ccccc2c1=O | 71% |
| CC(CCc1ccccc1)NC(=O)Cn1ncc2c3ccccc3n(Cc3cccc(Cl)c3)c2c1=O (stereo not given) | 95% |
| Cn1c(=O)n(C)c2cc(NS(=O)(=O)c3ccc(Br)cc3)c(NCc3ccccc3)cc21 | 57% |
| COCCN1C(=O)C(=O)/C(=C(/O)c2ccccc2)C1c1ccccc1 (stereo not given) | 102% |
| Cc1ccc(NC(=O)N2CC3CCCN3c3ccccc32)c(C)c1 (stereo not given) | 86% |
| CCOC(=O)COc1ccc([N+](=O)[O-])cc1-c1ccnc2cc(-c3ccc(Cl)cc3)nn12 | 89% |
| Cc1cc(F)ccc1NC1(c2ccccc2)C(=O)c2ccccc2C1=O | 79% |
| CC(C)Cc1nn2c(=O)cc(COC(=O)c3ccccc3NC(=O)c3ccccc3)nc2s1 | 117% |
| COc1cccc(CSc2nc3n(n2)C(c2cccnc2)C(C(=O)Nc2ccccc2C)=C(C)N3)c1 (stereo not given) | 74% |
| Cc1c(NC(=O)c2ccc(OC(C)C)cc2)cccc1-c1nc2ncccc2o1 | 47% |
| CCc1nnc2c(N3CCN(c4cc(Cl)ccc4C)CC3)nc3ccccc3n12 | -5% (active) |
| CSc1ccc(NC(=O)N2C3CCC2CC(O)(c2cccnc2)C3)cc1 (stereo not given) | 79% |
| CCN(CC)S(=O)(=O)c1ccc2c(c1)nc(CN(C)C(=O)Nc1ccc(C)c(Cl)c1)n2C | 86% |
| COc1ccc(C(C)=O)cc1CSc1nc(NCCc2ccccc2)c2ccccc2n1 | 60% |
| COc1ccc(C(C(=O)NCc2ccccc2)N(C(=O)Cn2nnc3ccccc32)c2ccc(F)cc2)cc1 (stereo not given) | 49% |
| Cc1cccc(CC(=O)N2CC(=O)Nc3ccc(Br)cc3C2c2ccc(F)cc2)c1 (stereo not given) | 43% (active) |
| CCOc1ccc(/C=C/c2nc3ccccc3n2S(=O)(=O)c2ccc(Br)cc2)cc1 | 59% |
| CC(C)CCOc1ccccc1Cn1c(=O)sc2ccccc21 | 3% (active) |
| COc1ccc(NC(=O)CC2C(=O)N(c3cccc(C)c3)C(=O)N2C2CCCCC2)cc1 (stereo not given) | 69% |

| Compound | survival |
| --- | --- |
| CCc1ccccc1NC(=O)CSc1nnc(-c2nonc2NC(C)=O)n1C | 52% |
| CCOc1ccc(-c2cc(C(=O)NCCc3ccc(OC)c(OC)c3)[nH]n2)cc1 | 77% |
| CCOC(=O)N1CCC(NC(=O)c2cnn(-c3ccc(C)cc3)c2-n2cccc2)CC1 | 69% |
| Clc1ccc(CCNc2ncnc3c2c(-c2ccccc2)cn3-c2ccccc2)cc1 | 94% |
| Cc1ccc(O)c(NC(=O)CCS(=O)(=O)c2nc(-c3cccs3)cc(C(F)(F)F)n2)c1 | 51% |
| NC(=O)CN1C(=O)C(O)(CC(=O)/C=C\c2ccccc2)c2ccccc21 (stereo not given) | 96% |
| CC(C)(C)C1CCc2c(sc(NC(=O)c3ccc(Cl)cc3)c2C(=O)NCc2ccco2)C1 (stereo not given) | 86% |
| C=C(C)CSc1nc2sc3c(c2c(=O)n1CCCC)CCCC3 | -3% (active) |
| Cc1cccc(-c2noc(-c3ccc(N4CCN(C)CC4)c([N+](=O)[O-])c3)n2)c1 | 22% (active) |
| COc1ccccc1N1CCN(C(=O)c2cc3c(=O)oc4ccccc4c3s2)CC1 | 169% |
| CCc1ccccc1NC(=O)Cn1c(=O)nc(-c2ccccc2)c2ccccc21 | 90% |
| COc1ccc(N2CCN(C(=O)c3ccc4c(c3)N(Cc3ccc(F)cc3)C(=O)c3ccccc3S4=O)CC2)cc1 (stereo not given) | 116% |
| CCOc1ccc(NC(=O)c2cnn3c2NC(c2ccccc2)=CC3c2cccc(OC)c2OC)cc1 (stereo not given) | 62% |
| Cc1ccccc1Nc1c(-c2c[nH]c3ccccc23)nc2cccc(C)n12 | 144% |
| CC(C)(C)c1ccc(CSc2n[nH]c(=O)[nH]c2=O)cc1 | 98% |
| O=C(c1cc2ccccc2oc1=O)N(Cc1cccs1)Cc1cccs1 | 48% |
| CCCCN(CC)C(=O)CSc1nc2n[nH]c(C)c2c(=N)n1-c1cccc(Cl)c1 | 17% (active) |
| COc1cc(C)ccc1OCCSc1nc2ccc(NC(=O)c3ccco3)cc2s1 | 62% |
| Cc1ccc(Sc2c(C)nn(-c3ccccc3)c2OC(=O)CC(C)C)cc1 | 21% (active) |
| COC(=O)c1ccc(NC(=O)CC2C(=O)N(c3cccc(C)c3)C(=O)N2Cc2ccco2)cc1 (stereo not given) | 92% |
| CCCCCn1c(=O)[nH]c2cc(C(=O)N3CCN(c4ccccc4)CC3)ccc2c1=O | 68% |

From PubChem BioAssay AID463173 (ICCB-Longwood Screening Facility, Harvard Medical School, 2010)
